According to PubChem BioAssay (NCATS):
Records with an inconclusive call do not appear. Activity calls are given as the source filed them. Calls come from the whole dose curve; as a rule, active = well fitted cell-killing curve with a large enough effect; inconclusive = small, poorly fitted or top-dose-only effect, or effect the other way; inactive = flat fitted curve, though single readings scatter.

Experiments:
Test in all cases: Primary qHTS to identify gynecologic anti-cancer compounds using libraries of approved drugs and bioactive compounds (AID 1345084); note: nearly all actives have a fitted effect of over 55% in size
C33A = settings: Gynecologic cancer cell panel viability, ATPlite luminescence, 48 h; series mostly up to 57.5 µM
Method in brief: (§1)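 Cells, 1,000 per well, were allowed to settle for 16 h at 37 C before compound addition. Five concentrations were tested for 48 h, and viability was read by ATPlite luminescence after 15 min at room temperature.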

CAOV3 = settings: Gynecologic cancer cell panel viability, ATPlite luminescence, 48 h; series mostly up to 57.5 µM
Method in brief: as §1

CASKI = settings: Gynecologic cancer cell panel viability, ATPlite luminescence, 48 h; series mostly up to 57.5 µM
Method in brief: as §1

Es-2 = settings: Gynecologic cancer cell panel viability, ATPlite luminescence, 48 h; series mostly up to 57.5 µM
Method in brief: as §1

HeLa = settings: Gynecologic cancer cell panel viability, ATPlite luminescence, 48 h; series mostly up to 57.5 µM
Method in brief: as §1

Hek293T = settings: Gynecologic cancer cell panel viability, ATPlite luminescence, 48 h, control line for the selectivity index; series mostly up to 57.5 µM
Method in brief: as §1

JEG-3 = settings: Gynecologic cancer cell panel viability, ATPlite luminescence, 48 h; series mostly up to 57.5 µM
Method in brief: as §1

OV90 = settings: Gynecologic cancer cell panel viability, ATPlite luminescence, 48 h; series mostly up to 57.5 µM
Method in brief: as §1

PA-1 = settings: Gynecologic cancer cell panel viability, ATPlite luminescence, 48 h; series mostly up to 57.5 µM
Method in brief: as §1

Tov-21-G = settings: Gynecologic cancer cell panel viability, ATPlite luminescence, 48 h; series mostly up to 57.5 µM
Method in brief: as §1

Tov112D = settings: Gynecologic cancer cell panel viability, ATPlite luminescence, 48 h; series mostly up to 57.5 µM
Method in brief: as §1

SKOV3 = settings: Gynecologic cancer cell panel viability, ATPlite luminescence, 48 h; series mostly up to 57.5 µM
Method in brief: as §1
% is set by controls: 0 for no effect and ±100 for the full control effect.

CC1(C(=O)O)CCCC2(C)C3CCC4CC3(CCC12)CC4(O)CO (configuration not stated)
inactive: Potency (C33A) | Potency (CAOV3) | outcome (CASKI) | Potency (Es-2) | Potency (HeLa) | Potency (Hek293T) | Potency (JEG-3) | Potency (OV90) | Potency (PA-1) | Potency (Tov-21-G) | Potency (Tov112D)

NC(=O)c1ccc(F)c2c1C[C@@H](N(C1CCC1)C1CCC1)CO2
inactive: Potency (C33A) | Potency (CAOV3) | outcome (CASKI) | Potency (Es-2) | Potency (HeLa) | Potency (Hek293T) | Potency (JEG-3) | Potency (OV90) | Potency (PA-1) | Potency (Tov-21-G) | Potency (Tov112D)

CCC12CCCN3CCc4c(n(c5ccccc45)C(O)C1)C32 (configuration not stated)
inactive: Potency (C33A) | Potency (CAOV3) | outcome (CASKI) | Potency (Es-2) | Potency (HeLa) | Potency (Hek293T) | Potency (JEG-3) | Potency (OV90) | Potency (PA-1) | Potency (Tov-21-G) | Potency (Tov112D)

C[C@@H]1CC[C@]2(C(=O)O[C@@H]3O[C@H](CO[C@@H]4O[C@H](CO)[C@@H](O)[C@H](O)[C@H]4O)[C@@H](O)[C@H](O)[C@H]3O)CC[C@]3(C)C(=CCC4[C@@]5(C)CC[C@H](O)[C@](C)(C(=O)O)C5CC[C@]43C)[C@@H]2[C@]1(C)O (some centres not stated)
inactive: activity change, negative = cytotoxicity (C33A) -1.83% [at 11.6 µM] | activity change, negative = cytotoxicity (CAOV3) 5.32% [at 11.6 µM] | activity change, negative = cytotoxicity (CASKI) 3.63% [at 11.6 µM] | activity change, negative = cytotoxicity (Es-2) 6.01% [at 11.6 µM] | activity change, negative = cytotoxicity (HeLa) 4.82% [at 11.6 µM] | activity change, negative = cytotoxicity (Hek293T) 10.6% [at 11.6 µM] | activity change, negative = cytotoxicity (JEG-3) 0.0588% [at 11.6 µM] | activity change, negative = cytotoxicity (OV90) 16.5% [at 11.6 µM] | activity change, negative = cytotoxicity (PA-1) 3.28% [at 11.6 µM] | activity change, negative = cytotoxicity (Tov-21-G) 4.06% [at 11.6 µM] | activity change, negative = cytotoxicity (Tov112D) -2.64% [at 11.6 µM]

C[C@@H](CC[C@@H]1[C@@]2(C)CCCC(C)(C)C2CC[C@@]1(C)O)CC(=O)O (some centres not stated)
inactive: Potency (C33A) | Potency (CAOV3) | outcome (CASKI) | Potency (Es-2) | Potency (HeLa) | Potency (Hek293T) | Potency (JEG-3) | Potency (OV90) | Potency (PA-1) | Potency (Tov-21-G) | Potency (Tov112D)

CC(=O)O[C@@H]1C(O)C[C@@]2(C)C(CC[C@@H](C)C23Cc2c(O)cc4c(c2O3)CNC4=O)C1(C)C (some centres not stated)
inactive: Potency (C33A) | Potency (CAOV3) | outcome (CASKI) | Potency (Es-2) | Potency (Hek293T) | Potency (JEG-3) | Potency (OV90) | Potency (PA-1) | Potency (Tov-21-G) | Potency (Tov112D)

Cc1ccc(C)c(NC(=O)CNS(=O)(=O)c2ccc3[nH]c(=O)oc3c2)c1
inactive: Potency (C33A) | Potency (CAOV3) | Potency (Es-2) | Potency (HeLa) | Potency (Hek293T) | Potency (JEG-3) | Potency (OV90) | Potency (PA-1) | Potency (SKOV3) | Potency (Tov-21-G) | Potency (Tov112D)

CC1=C2CC(C)(C)CC2C(O)C2=C(C1)C(=O)OC2O (configuration not stated)
inactive: Potency (C33A) | Potency (CAOV3) | outcome (CASKI) | Potency (Es-2) | Potency (HeLa) | Potency (Hek293T) | Potency (JEG-3) | Potency (OV90) | Potency (SKOV3) | Potency (Tov-21-G) | Potency (Tov112D)

OCC1OC(Oc2cc(O)cc(/C=C/c3ccc(OC4OC(CO)C(O)C(O)C4O)cc3O)c2)C(O)C(O)C1O (configuration not stated)
inactive: Potency (C33A) | Potency (CAOV3) | outcome (CASKI) | Potency (Es-2) | Potency (HeLa) | Potency (Hek293T) | Potency (JEG-3) | Potency (OV90) | Potency (PA-1) | Potency (Tov-21-G) | Potency (Tov112D)

CC1(C)CC[C@]2(C(=O)O)CC[C@]3(C)C(=CCC4[C@@]5(C)CC[C@H](O)C(C)(C)C5CC[C@]43C)C2C1 (some centres not stated)
inactive: Potency (C33A) | Potency (CAOV3) | outcome (CASKI) | Potency (Es-2) | Potency (HeLa) | Potency (Hek293T) | Potency (JEG-3) | Potency (OV90) | Potency (SKOV3) | Potency (Tov-21-G) | Potency (Tov112D)

Cc1ccc(COC(=O)N2CC[C@@H](CNc3ncccn3)[C@@H](F)C2)cc1
inactive: Potency (C33A) | Potency (CAOV3) | outcome (CASKI) | Potency (Es-2) | Potency (HeLa) | Potency (Hek293T) | Potency (JEG-3) | Potency (OV90) | Potency (PA-1) | Potency (Tov-21-G) | Potency (Tov112D)

CC(=O)O[C@@H]1CC2C(C)(C)C(=O)C=C[C@]2(C)C2CC[C@]3(C)C(=CC(=O)[C@@H]3c3ccoc3)[C@@]21C (some centres not stated)
inactive: Potency (C33A) | Potency (CAOV3) | outcome (CASKI) | Potency (Es-2) | Potency (HeLa) | Potency (Hek293T) | Potency (JEG-3) | Potency (PA-1) | Potency (SKOV3) | Potency (Tov-21-G) | Potency (Tov112D)

COc1ccc2c(c1)C=C1Cn3c-2c(C2CCCCC2)c2ccc(cc23)C(=O)NS(=O)(=O)N(C)CCOCCN(C)C1=O
inactive: Potency (C33A) | Potency (CAOV3) | outcome (CASKI) | Potency (HeLa) | Potency (Hek293T) | Potency (JEG-3) | Potency (OV90) | Potency (Tov-21-G) | Potency (Tov112D)

CCC(C)/C=C(C)/C=C/C1=CC2=C(Cl)C(=O)C(C)(OC(C)=O)C(=O)C2=CN1C(CCC(=O)O)C(=O)O (configuration not stated)
inactive: Potency (C33A) | Potency (CAOV3) | outcome (CASKI) | Potency (Es-2) | Potency (HeLa) | Potency (JEG-3) | Potency (OV90) | Potency (PA-1) | Potency (SKOV3) | Potency (Tov-21-G) | Potency (Tov112D)

C[C@@H]1O[C@@H](O[C@H]2[C@H](O[C@H]3[C@H](O[C@H]4CC[C@@]5(C)C(CC[C@]6(C)C5CC=C5[C@@H]7CC(C)(C)CC(=O)[C@]7(C)CC[C@]56C)[C@@]4(C)CO)O[C@H](C(=O)O)[C@@H](O)[C@@H]3O)O[C@H](CO)[C@H](O)[C@@H]2O)[C@H](O)[C@H](O)[C@H]1O (some centres not stated)
inactive: activity change, negative = cytotoxicity (C33A) 0.189% [at 11.6 µM] | activity change, negative = cytotoxicity (CAOV3) 7.98% [at 11.6 µM] | activity change, negative = cytotoxicity (CASKI) 5.16% [at 11.6 µM] | activity change, negative = cytotoxicity (Es-2) -0.773% [at 11.6 µM] | activity change, negative = cytotoxicity (HeLa) 5.13% [at 11.6 µM] | activity change, negative = cytotoxicity (Hek293T) -1.22% [at 11.6 µM] | activity change, negative = cytotoxicity (JEG-3) 4.8% [at 11.6 µM] | activity change, negative = cytotoxicity (OV90) -8.44% [at 11.6 µM] | activity change, negative = cytotoxicity (SKOV3) 0.762% [at 11.6 µM] | activity change, negative = cytotoxicity (Tov-21-G) 5.22% [at 11.6 µM] | activity change, negative = cytotoxicity (Tov112D) -2.67% [at 11.6 µM]
